According to the supplement of paper PMC11732987, “Enantioselective OTUD7B fragment discovery through chemoproteomics screening and high-throughput optimisation” (Communications Chemistry, 2025):

What was measured:
Test in all cases: log2 ratio of Biotin-Ahx-Ub-VS probe labelling (fragment/DMSO); higher = less target engagement (more negative = stronger competition), active = hit call of the paper (q ≤ 0.05, log2 ratio ≤ -1)
Details in all cases: compound concentration: 200 uM; treatment time: 3 h
[1] = target: T1, ALG13 (UniProt Q9NP73)
T1 sequence (whole entry): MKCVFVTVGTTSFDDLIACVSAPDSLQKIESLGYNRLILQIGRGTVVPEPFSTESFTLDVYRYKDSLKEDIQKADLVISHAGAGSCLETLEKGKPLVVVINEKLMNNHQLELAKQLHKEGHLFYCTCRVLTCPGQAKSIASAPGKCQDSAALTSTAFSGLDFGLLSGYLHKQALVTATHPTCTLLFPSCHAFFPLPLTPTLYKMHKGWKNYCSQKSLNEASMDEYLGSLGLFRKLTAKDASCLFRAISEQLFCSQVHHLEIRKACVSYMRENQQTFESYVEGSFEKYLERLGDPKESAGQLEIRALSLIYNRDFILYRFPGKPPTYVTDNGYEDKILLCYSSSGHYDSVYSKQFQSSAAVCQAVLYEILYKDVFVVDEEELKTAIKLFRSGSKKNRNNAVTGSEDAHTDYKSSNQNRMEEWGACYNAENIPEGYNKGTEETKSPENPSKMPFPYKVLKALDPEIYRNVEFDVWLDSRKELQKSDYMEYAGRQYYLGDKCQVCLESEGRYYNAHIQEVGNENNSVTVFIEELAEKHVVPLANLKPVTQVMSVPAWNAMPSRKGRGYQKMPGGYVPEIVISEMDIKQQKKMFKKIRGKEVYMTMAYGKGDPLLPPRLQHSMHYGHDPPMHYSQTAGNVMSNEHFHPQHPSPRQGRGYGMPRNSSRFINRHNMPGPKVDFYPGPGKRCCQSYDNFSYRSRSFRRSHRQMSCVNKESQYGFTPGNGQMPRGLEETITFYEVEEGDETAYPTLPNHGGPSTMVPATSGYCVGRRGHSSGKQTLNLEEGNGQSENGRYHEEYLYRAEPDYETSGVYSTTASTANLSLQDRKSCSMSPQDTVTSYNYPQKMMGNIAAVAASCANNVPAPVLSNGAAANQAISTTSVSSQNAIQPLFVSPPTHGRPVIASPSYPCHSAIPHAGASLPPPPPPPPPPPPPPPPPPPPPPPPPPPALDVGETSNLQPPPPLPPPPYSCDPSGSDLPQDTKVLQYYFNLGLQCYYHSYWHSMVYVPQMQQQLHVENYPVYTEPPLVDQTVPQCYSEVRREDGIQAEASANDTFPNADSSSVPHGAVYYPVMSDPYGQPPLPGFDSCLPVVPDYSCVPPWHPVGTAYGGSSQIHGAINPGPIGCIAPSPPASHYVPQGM
Summary of the method: (§1)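 The table lists average log2 ratios of fragment over vehicle, from an unpaired t-test on global-median-normalised Spectronaut label-free quantities. Proteins with ≥2 unique peptides were used. Samples were HEK293T lysate (495 µg) treated in triplicate with fragment at 200 µM or vehicle for 3 h, then with Biotin-Ahx-Ub-VS (0.5 µM final) for 1 h, with labelled DUBs NeutrAvidin-enriched and run by diaPASEF LC-MS/MS.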

[2] = target: ATXN3 (UniProt P54252)
Summary of the method: as §1

[3] = target: T2, BAP1 (UniProt Q92560)
T2 sequence (whole entry): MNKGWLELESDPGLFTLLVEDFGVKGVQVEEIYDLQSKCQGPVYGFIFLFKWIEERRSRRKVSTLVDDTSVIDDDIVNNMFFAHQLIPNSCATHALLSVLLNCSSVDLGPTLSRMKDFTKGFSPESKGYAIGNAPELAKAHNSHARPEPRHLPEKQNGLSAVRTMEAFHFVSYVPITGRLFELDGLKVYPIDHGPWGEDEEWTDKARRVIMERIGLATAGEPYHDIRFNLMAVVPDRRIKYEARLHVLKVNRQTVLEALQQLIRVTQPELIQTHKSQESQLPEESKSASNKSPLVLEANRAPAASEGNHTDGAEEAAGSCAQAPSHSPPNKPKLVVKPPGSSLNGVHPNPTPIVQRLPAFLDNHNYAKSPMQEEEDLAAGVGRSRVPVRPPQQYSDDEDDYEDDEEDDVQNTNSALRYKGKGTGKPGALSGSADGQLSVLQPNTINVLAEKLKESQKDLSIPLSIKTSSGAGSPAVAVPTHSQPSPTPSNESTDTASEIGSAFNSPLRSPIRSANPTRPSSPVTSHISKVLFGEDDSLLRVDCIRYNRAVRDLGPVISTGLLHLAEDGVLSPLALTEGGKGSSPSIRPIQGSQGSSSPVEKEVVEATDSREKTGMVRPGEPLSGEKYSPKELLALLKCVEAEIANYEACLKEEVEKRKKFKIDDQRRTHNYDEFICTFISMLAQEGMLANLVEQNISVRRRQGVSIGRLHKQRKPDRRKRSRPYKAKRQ
Summary of the method: as §1

[4] = target: EIF3F (UniProt O00303)
Summary of the method: as §1

[5] = target: EIF3H (UniProt O15372)
Summary of the method: as §1

[6] = target: T3, FAM105A (UniProt Q9NUU6)
T3 sequence (whole entry): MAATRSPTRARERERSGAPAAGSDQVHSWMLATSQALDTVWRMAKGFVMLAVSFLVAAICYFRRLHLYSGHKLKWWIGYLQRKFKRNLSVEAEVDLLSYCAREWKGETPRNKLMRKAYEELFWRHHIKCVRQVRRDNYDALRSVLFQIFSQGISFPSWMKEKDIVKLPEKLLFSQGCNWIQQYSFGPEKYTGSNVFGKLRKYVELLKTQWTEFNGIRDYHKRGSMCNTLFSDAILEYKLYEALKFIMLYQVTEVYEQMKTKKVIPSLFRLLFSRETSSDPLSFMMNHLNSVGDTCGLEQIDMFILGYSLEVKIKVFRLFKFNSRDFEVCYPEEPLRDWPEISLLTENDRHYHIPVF
Summary of the method: as §1

[7] = target: OTUB1 (UniProt Q96FW1)
Summary of the method: as §1

[8] = target: T4, OTUD4 (UniProt Q01804)
T4 sequence (whole entry): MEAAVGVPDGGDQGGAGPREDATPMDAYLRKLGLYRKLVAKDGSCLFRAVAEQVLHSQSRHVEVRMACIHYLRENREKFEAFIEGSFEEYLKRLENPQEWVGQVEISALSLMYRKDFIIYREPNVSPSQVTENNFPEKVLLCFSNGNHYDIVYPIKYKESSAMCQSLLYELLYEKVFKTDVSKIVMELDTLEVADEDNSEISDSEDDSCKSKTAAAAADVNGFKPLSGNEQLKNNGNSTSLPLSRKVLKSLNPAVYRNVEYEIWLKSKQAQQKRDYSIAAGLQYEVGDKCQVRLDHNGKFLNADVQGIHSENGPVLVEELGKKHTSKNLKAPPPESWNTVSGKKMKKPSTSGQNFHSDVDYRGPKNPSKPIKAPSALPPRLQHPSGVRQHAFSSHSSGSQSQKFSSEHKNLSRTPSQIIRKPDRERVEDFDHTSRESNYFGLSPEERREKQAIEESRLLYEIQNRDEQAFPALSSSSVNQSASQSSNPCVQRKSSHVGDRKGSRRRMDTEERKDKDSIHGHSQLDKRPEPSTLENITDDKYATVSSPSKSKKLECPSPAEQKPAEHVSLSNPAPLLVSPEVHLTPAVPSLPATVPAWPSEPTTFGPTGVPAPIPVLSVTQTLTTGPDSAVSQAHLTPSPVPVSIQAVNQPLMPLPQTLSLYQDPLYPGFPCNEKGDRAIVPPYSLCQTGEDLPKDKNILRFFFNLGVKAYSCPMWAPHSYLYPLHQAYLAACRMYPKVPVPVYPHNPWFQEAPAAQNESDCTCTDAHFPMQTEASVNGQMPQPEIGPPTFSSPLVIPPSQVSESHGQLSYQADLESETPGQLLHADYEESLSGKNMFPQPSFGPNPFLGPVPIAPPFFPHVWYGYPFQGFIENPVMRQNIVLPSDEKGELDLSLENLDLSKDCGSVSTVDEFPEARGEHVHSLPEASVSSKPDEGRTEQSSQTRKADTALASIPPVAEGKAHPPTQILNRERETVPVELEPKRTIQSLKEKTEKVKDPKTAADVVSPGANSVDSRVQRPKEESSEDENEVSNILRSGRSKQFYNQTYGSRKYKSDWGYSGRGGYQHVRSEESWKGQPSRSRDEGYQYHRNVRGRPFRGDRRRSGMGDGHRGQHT
Summary of the method: as §1

[9] = target: T5, OTUD5 (UniProt Q96G74)
T5 sequence (whole entry): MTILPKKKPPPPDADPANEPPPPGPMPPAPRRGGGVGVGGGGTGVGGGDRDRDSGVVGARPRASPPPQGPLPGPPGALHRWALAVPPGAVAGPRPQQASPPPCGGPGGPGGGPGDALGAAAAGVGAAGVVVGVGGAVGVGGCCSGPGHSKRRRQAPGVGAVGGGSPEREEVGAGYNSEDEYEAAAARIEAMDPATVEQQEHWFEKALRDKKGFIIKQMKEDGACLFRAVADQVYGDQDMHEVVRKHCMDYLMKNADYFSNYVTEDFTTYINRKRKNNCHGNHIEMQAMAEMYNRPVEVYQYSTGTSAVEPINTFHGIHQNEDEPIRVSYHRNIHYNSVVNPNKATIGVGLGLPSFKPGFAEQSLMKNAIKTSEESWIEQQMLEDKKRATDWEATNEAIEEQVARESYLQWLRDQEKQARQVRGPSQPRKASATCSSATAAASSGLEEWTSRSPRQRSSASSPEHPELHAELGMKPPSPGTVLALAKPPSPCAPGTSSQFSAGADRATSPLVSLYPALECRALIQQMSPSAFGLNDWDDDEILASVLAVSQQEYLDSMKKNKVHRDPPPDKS
Summary of the method: as §1

Measured: log2 ratio of Biotin-Ahx-Ub-VS probe labelling

ATXN3, sequence (P54252 whole entry): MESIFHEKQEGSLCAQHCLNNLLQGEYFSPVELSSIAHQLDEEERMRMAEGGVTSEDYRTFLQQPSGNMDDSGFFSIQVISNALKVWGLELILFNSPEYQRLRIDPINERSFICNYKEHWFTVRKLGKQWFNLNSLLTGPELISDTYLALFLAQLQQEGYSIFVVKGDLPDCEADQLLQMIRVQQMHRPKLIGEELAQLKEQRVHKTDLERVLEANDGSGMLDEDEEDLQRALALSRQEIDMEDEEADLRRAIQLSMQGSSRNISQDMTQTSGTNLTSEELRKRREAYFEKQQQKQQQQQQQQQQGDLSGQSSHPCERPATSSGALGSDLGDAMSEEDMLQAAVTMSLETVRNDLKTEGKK
EIF3F, sequence (O00303 whole entry): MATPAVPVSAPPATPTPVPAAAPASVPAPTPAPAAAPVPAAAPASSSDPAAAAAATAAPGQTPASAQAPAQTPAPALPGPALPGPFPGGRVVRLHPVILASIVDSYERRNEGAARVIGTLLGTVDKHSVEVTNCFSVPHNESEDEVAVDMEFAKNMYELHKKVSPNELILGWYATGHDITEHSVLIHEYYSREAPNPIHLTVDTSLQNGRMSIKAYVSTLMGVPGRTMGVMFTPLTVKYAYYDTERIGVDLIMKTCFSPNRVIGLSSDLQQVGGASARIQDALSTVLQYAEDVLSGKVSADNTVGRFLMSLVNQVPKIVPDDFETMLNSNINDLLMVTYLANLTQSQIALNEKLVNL
EIF3H, sequence (O15372 whole entry): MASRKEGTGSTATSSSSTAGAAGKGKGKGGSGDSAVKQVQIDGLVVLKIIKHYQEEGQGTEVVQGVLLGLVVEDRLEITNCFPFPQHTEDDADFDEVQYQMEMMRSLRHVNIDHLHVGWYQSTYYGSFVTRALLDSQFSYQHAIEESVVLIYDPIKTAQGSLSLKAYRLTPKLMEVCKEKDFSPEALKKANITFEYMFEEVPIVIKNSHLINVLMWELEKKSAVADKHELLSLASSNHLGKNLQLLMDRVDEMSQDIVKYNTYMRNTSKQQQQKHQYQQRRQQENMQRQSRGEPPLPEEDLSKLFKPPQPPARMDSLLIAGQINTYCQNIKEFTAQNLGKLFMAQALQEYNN
OTUB1, sequence (Q96FW1 whole entry): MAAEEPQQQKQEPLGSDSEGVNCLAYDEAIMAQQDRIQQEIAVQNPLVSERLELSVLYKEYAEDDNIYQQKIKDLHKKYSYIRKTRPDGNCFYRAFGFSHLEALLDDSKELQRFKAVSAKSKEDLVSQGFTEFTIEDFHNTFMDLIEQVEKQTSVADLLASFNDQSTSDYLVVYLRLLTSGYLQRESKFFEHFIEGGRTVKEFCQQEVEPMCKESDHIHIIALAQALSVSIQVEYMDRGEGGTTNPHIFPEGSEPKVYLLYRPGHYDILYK

Cc1noc(C)c1CNC(=O)CCl
inactive: [1] -0.968 | [2] -0.884 | [4] -0.561 | [5] 0.0244 | [6] 0.341 | [7] -0.618 | [8] -0.737 | [9] -0.764
active: [3] -2.03
